# Laboratory results from PubChem BioAssay (EPA / NIEHS).
# Values joined by “and” are separate entries in the source; they are usually repeats but may differ in a detail not shown here. Equal values may be shown once. More than one record can exist for a structure, and the calls need not agree. Active and inactive are the calls of the source. The calls were made as follows: active = hit-call score of the fitted dose curve at least 0.9, where 1 is the maximum; inactive = score below 0.9.
# Read-out: Interleukin-1 alpha (IL1a), IL1A (gene 3552)
# Assay: BSK_KF3CT_IL1a: BioMAP Diversity Plus: KF3CT Assay for Interleukin-1 alpha (IL1a) Biomarker Activity (AID 2283070)
# Conditions: primary human keratinocytes with fibroblasts; actives raise or lower the signal
# Experimental: BSK_KF3CT is a cell-based, multiplexed-readout assay that uses keratinocytes and foreskin fibroblasts, a human skin primary cell co-culture, with measurements taken at 24 hours after chemical dosing in a 96-well plate.BSK_KF3CT_IL1a is an assay component measured in the BSK_KF3CT assay. It measures IL-1a antibody related to regulation of gene expression using ELISA technology.Data from the assay component BSK_KF3CT_IL1a was analyzed into 1 assay endpoint. This assay endpoint, BSK_KF3CT_IL1a, was analyzed with bidirectional fitting relative to DMSO as the negative control and baseline of activity. Using a type of binding reporter, gain or loss-of-signal activity can be used to understand changes in the signaling as they relate to the gene IL1A. Furthermore, this assay endpoint can be referred to as a primary readout, because this assay has produced multiple assay endpoints where this one serves a signaling function. To generalize the intended target to other relatable targets, this assay endpoint is annotated to the cytokine intended target family, where the subfamily is interleukins.
# The levels of cell surface (or secreted, indicated by the prefix "s") biomarker endpoints were measured by ELISA. Overt cytotoxicity to cells in confluent adherent cultures (all systems other than the BT system) was assessed by measuring total protein levels using sulforhodamine B (SRB) staining in parallel cultures at the time of biomarker measurements, indicated as SRB endpoints. For proliferation assays for adherent cell types, individual cell types are cultured at sub-confluence and relative cell numbers quantified by SRB staining at time points optimized for each system (48 h: 3C and CASM3C systems; 72 h: BT and HDF3CGF systems; 96 h: SAg system). SRB was performed by staining cells with 0.1% SRB after fixation with 10% TCA and reading wells at 560 nm.Viability and proliferation of PBMC (T cells) was quantified by Alamar Blue reduction for the SAg and BT systems. For PBMC viability (referred to as PBMC Cytotoxicity within the assay endpoint names), cells were plated (75,000/well in a 96-well plate) and then chemical samples added for 1 h before addition of activators, SEB and TSST-1 (20 ng/mL final concentration each). Cells were incubated for 90 h. Then, Alamar Blue (20 uL/well) (Invitrogen, Cat DAL1100) was added for 6 h, and the plates were read with a fluorescence microplate reader at 546/580 nm (excitation/emission). For PBMC proliferation, cells were plated and activated as above but incubated for only 16 h prior to addition of Alamar Blue. Plates were read after 6 h.
Compound,AC50,outcome
Cc1ccc(S(=O)(=O)C(I)I)cc1,2.47 µM (active),
OCC(O)CC(F)(F)C(F)(F)C(F)(F)C(F)(F)C(F)(F)C(F)(F)C(F)(F)C(F)(F)F (stereo not given),0.166 µM (active),inactive
CNS(=O)(=O)C(F)(F)C(F)(F)C(F)(F)C(F)(F)C(F)(F)C(F)(F)C(F)(F)C(F)(F)F,,inactive
O=C(Cl)C(F)(F)C(F)(F)C(F)(F)C(F)(F)C(F)(F)C(F)(F)C(F)(F)F,,inactive
O=C(O)CCC(F)(F)C(F)(F)C(F)(F)C(F)(F)C(F)(F)C(F)(F)C(F)(F)F,,inactive
OCC(F)(F)C(F)(F)C(F)(F)C(F)(F)C(F)(F)C(F)(F)C(F)(F)C(F)(F)CO,50.4 µM (active),inactive
CCOC(=O)CC(=O)C(F)(F)C(F)(F)F,,inactive
NC(O)(C(F)(F)F)C(F)(F)F,,inactive
Cc1cnccn1,,inactive
O=C(O)C(F)(F)C(F)(F)C(F)(F)OC(F)(F)F,,inactive
Cc1cc(O)c(C(C)(C)C)cc1C(C)(C)C,4.04 µM (active),
NCC(F)(F)C(F)(F)C(F)(F)C(F)(F)C(F)(F)C(F)(F)C(F)(F)C(F)(F)F,,inactive
CCN(CC)c1ccc2c(c1)Oc1cc(N(CC)CC)ccc1C21OC(=O)c2ccccc21,,inactive
NS(=O)(=O)C(F)(F)C(F)(F)C(F)(F)C(F)(F)C(F)(F)C(F)(F)F,,inactive
O=C(O)C(F)(F)C(F)(F)C(F)(F)C(=O)O,,inactive
CCN(CC)c1ccc(C=O)cc1,,inactive
O=S(=O)(O)CCC(F)(F)C(F)(F)C(F)(F)C(F)(F)C(F)(F)C(F)(F)C(F)(F)C(F)(F)F,7.84 µM (active),inactive
O=S(=O)(O)CCC(F)(F)C(F)(F)C(F)(F)C(F)(F)F,,inactive
O=C(O)C(F)(F)C(F)(F)C(F)(F)OC(F)(C(F)(F)F)C(F)(F)F,,inactive

Compound,AC50,outcome
FC(F)(F)C(F)(F)C(F)(F)CC1CO1 (stereo not given),,inactive
CC(C)(C)c1cc(CCC(=O)NCCCCCCNC(=O)CCc2cc(C(C)(C)C)c(O)c(C(C)(C)C)c2)cc(C(C)(C)C)c1O,,inactive
C=CC(=O)OCC(F)(F)C(F)(F)C(F)(F)COC(=O)C=C,30 µM (active) and 5.95 µM (active),
CC1=CC2C3C=CC(C3)C2C1C (stereo not given),,inactive
COC(F)(C(F)F)C(F)(F)F (stereo not given),,inactive
O=C(Cl)C(F)(F)C(F)(F)C(F)(F)C(F)(F)C(F)(F)C(F)(F)F,,inactive
O=C=Nc1cccc2c(N=C=O)cccc12,,inactive
O=C(F)C1(F)C(F)(F)C(F)(F)C(F)(F)C(F)(F)C1(F)F,,inactive
O=C(O)C(F)(F)C(F)(F)C(F)(F)C(F)(F)C(F)(F)C(F)(F)C(F)F,,inactive
NC(=O)C(F)(F)C(F)(F)C(F)(F)C(F)F,,inactive
OCC(F)(F)C(F)(F)C(F)(F)CO,,inactive
C=CC(=O)OCCC(F)(F)C(F)(F)C(F)(F)C(F)(F)F,,inactive
C=CC(=O)OCC(F)(F)C(F)(F)C(F)(F)C(F)(F)C(F)(F)C(F)(F)C(F)(F)C(F)F,,inactive
Cc1ccc(O)c(-n2nc3ccccc3n2)c1,,inactive
O=C=NCc1cccc(CN=C=O)c1,,inactive
NC(=O)C(F)(F)C(F)(F)C(F)(F)F,,inactive
CCN=C1C=CC(=C(c2ccc(N(CC)CC)cc2)c2ccc(N(CC)CC)cc2)c2ccccc21,2.69 µM (active) and 2.13 µM (active),
CC(C)CCCC(C)CCO (stereo not given),34.4 µM (active),
